Screening data from PubChem.
In the library only some 11% were active in any assay of this set; here they are far more common.
BAZ2B block: BAZ2B (human) inhibition | AlphaScreen BAZ2B-H3K14Ac peptide displacement | Potency, µM (highest dose often 114 µM), inactives show at the highest dose activity change, negative = inhibition, usual class: inhibitors | AID 504333 | Q9UIF8 | actives 4.4% (n = 360,000); also: potency is read from the fitted curve at half-maximal effect; % is scaled to controls: 0 for no effect and ±100 for the full control effect; nearly all actives have a fitted effect of over 60% in size
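In this displacement format the biotinylated H3(5-23) peptide acetylated at Lys14 serves as ligand at 50 nM, with BAZ2B at 50 nM in PBS pH 7.4 containing 0.01% Tween-20. Donor and acceptor beads are 10 ug/mL final.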
G9a block: inhibitors of human histone lysine methyltransferase G9a | Q96KQ7 | G9a H3K9 monomethylation, AlphaScreen, 2 h | Potency, µM (titrated, usually from 102 µM), inactives show at the top dose activity, negative = inhibition, actives largely listed as inhibitors | actives 8.8% (n = 350,000) | AID 504332; also: potency is read from the fitted curve at half-maximal effect; % is scaled to controls: 0 for no effect and ±100 for the full control effect; nearly all actives have a fitted effect of over 75% in size
Target sequence (Q96KQ7 913-1193 limits assumed): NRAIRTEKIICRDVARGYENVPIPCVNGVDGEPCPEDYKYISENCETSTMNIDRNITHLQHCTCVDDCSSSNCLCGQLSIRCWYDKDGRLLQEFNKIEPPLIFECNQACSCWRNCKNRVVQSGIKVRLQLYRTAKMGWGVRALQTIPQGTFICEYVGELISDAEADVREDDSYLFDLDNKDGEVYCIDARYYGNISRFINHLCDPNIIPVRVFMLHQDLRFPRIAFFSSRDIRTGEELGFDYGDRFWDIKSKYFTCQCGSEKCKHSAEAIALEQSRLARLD
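Signal arises when biotinylated H3K9 peptide, once monomethylated, bridges streptavidin donor and antibody-captured acceptor beads. Enzyme at 20 nM was preincubated 15 min with test compounds; peptide 500 nM and SAM 20 uM then reacted for 2 h.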
HP1b binding inh: blocks HP1-beta chromodomain binding to methylated histone tails; actives 0.56% (n = 390,000); P83916; AID 540317; AlphaScreen HP1-beta / biotin-H3K9me3 peptide binding; Potency, µM (series often up to 114 µM), for the others: top-dose activity change, negative = inhibition, usual class: inhibitors; also: potency is read from the fitted curve at half-maximal effect; nearly all actives have a fitted effect of over 70% in size
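HP1-beta protein (50 nM final) preincubated 30 min at room temperature with biotinylated H3(1-18)K9me3 peptide (50 nM) in PBS pH 7.4, 0.01% Tween-20, then compound added for 30 min. AlphaScreen streptavidin donor/nickel chelate acceptor beads (10 ug/mL final), 30 min dark, luminescence read.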
L3MBTL1 block: blocks human L3MBTL1. Q9Y468. AlphaScreen L3MBTL1–H3K9me1 peptide binding. Potency, µM (top dose mostly 57.1 µM), inactives show top-dose activity, negative = inhibition, usual class: inhibitors. actives 0.66% (n = 230,000); also: potency is read from the fitted curve at half-maximal effect; % is scaled to controls: 0 for no effect and ±100 for the full control effect; nearly all actives have a fitted effect of over 60% in size
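AlphaScreen proximity signal between nickel-chelate acceptor and streptavidin donor beads (final 10 ug/mL) reports binding of 50 nM L3MBTL1 to 75 nM biotin-H3 K9me1 peptide; complex incubated with compounds 30 min at room temperature; cefsulodin titration as control.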
JMJD2A Tudor: inhibitors of human JMJD2A Tudor domain; O75164; AlphaScreen JMJD2A-Tudor / H3K4me3 peptide binding; Potency, µM (titrated, usually from 114 µM), for the others: at the top dose activity change, negative = inhibition, most hits filed as inhibitors; actives 4.4% (n = 390,000); AID 504339; also: potency is read from the fitted curve at half-maximal effect; % is scaled to controls: 0 for no effect and ±100 for the full control effect; nearly all actives have a fitted effect of over 50% in size
PI5P4K alpha inh: PI5P4K alpha (human) kinase inhibition. P48426. AID 652105. PI5P4Kalpha enzyme, ADP-Glo luminescence, 60 min; stronger effect = lower value. max response, %. actives 1.2% (n = 330,000); active = max response of -50% or lower; inconclusive = between -30% and -50%; inactive = -30% or higher; also: value at the top dose of about 77 µM; % is scaled to controls: 0 for no effect and ±100 for the full control effect
Target sequence (P48426 whole entry, looked up): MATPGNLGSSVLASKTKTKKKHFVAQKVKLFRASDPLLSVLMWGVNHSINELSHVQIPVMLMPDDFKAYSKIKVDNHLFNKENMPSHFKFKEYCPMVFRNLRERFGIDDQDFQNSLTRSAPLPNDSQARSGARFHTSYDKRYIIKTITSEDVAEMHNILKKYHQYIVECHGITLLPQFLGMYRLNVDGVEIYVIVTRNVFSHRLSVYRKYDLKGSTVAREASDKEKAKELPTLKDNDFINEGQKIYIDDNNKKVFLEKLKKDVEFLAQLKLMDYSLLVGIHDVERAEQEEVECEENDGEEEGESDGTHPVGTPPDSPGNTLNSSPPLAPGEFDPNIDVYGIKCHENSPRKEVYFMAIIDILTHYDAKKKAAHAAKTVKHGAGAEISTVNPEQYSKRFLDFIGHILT
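PI5P4Kalpha ADP-Glo assay; 5 microM ATP final; 60 min RT reaction; HEPES pH 7.4/EGTA/CHAPS, 5% DMSO; controls lacking substrate or enzyme; luminescent end-point.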
Numbers without * were called inactive; ? = inconclusive; nt = no result given; [ ] = remark or other dose. Unless noted, calls follow the shape of the dose curve; as a rule, active = well fitted inhibition curve with a large enough effect; inconclusive = small, poorly fitted or top-dose-only effect; inactive = no such curve, though single readings can be large or run the other way.

SMILES	BAZ2B block	G9a block	HP1b binding inh	L3MBTL1 block	JMJD2A Tudor	PI5P4K alpha inh
CC(=O)c1ccc(NC(=O)CN2C(=O)CCc3cc(S(=O)(=O)N4CCC(C)CC4)ccc32)cc1	?	-3%[59 µM]	?	nt	?	nt
Cc1cc(C)c2sc(N(CCCN(C)C)C(=O)c3ccc(S(=O)(=O)N(C)C4CCCCC4)cc3)nc2c1	?	35µM*	?	-3%	?	-3
Cc1cc(C(=O)Nc2sc3c(c2C#N)CCCC3)no1	10%	7.1µM*	-18%	14%	-19%	nt
COc1ccc(C(=O)NCc2nnc(SCC(=O)Nc3nnc(C)s3)o2)cc1	0%	35µM*	32%	7%	-10%	-2
CCC(C(=O)NC1CCCCC1)n1nc(C)c2sc3ccccc3c2c1=O (centres undefined)	1%	-7%[59 µM]	19%	nt	-12%	nt
C/C(CCc1ccc2c(c1)OCO2)=N\NC(=O)c1ccccc1	0%	-6%[59 µM]	0%	1%	-22%	1
N#CC1=C2SCN(Cc3ccco3)CN2C(=O)CC1c1cccc2ccccc12 (centres undefined)	?	0.89µM*	?	-5%	56µM*	-60*
N#C/C(=N\Nc1ccc(S(=O)(=O)N2CCCCC2)cc1)C(N)=S	?	?	?	-16%	?	?
COC(=O)c1ccccc1-c1ccc(/C=N/NC(N)=O)o1	-15%	?	15%	-6%	-3%	1
CCOC(=O)c1c(C)[nH]c(C)c1S(=O)(=O)N1CCC(C(=O)Nc2ccc(C)cn2)CC1	-28%	6%[59 µM]	4%	nt	-10%	nt
COc1ccc(CN(C)Cc2c(O)ccc3ccccc23)cc1	-2%	18µM*	54%	nt	0%	5
O=C(CNC1=NCCC1)c1ccc(Cl)cc1	3%	28µM*	28%	-8%	-10%	2
Cc1ccc(C)c(N2CCN(C(=O)c3ccc4c(c3)c(C)c(C)n4C)CC2)c1	35µM*	32µM*	?	nt	45µM*	1
S=C1NCCNC(=S)NCCOCCOCCOCCN1	14%	25µM*	40%	nt	1%	12
O=C(CCCn1c(=O)c2cccn2c2cccnc21)NCc1ccccc1Br	-30%	-21%[59 µM]	42%	nt	-19%	nt
COc1ccc(-c2oc3cc(OC(C)=O)cc(OC(C)=O)c3c(=O)c2OC)cc1	nt	nt	-31%	nt	-33%	-4
COc1ccccc1C1C2C(=O)N(c3ccccc3)C(=O)C2ON1c1ccccc1 (centres undefined)	-3%	-1%[12.7 µM]	22%	nt	-21%	0
Oc1c(/C=C/C=C/C=Nc2ccccc2)sc(=S)n1Cc1ccccc1	?	2.2µM*	?	?	?	-79*
CCc1cccc(NC(=O)CSc2ncc3c(n2)-c2ccc(Cl)cc2N(Cc2ccccc2)S3(=O)=O)c1	-37%	-15%[59 µM]	-3%	nt	-19%	nt
O=C(Nc1ccccc1Cl)[C@H](CSCc1ccccc1)N1Cc2ccccc2C1=O	-19%	-22%[59 µM]	38%	nt	-2%	nt
COC(=O)CCC(=O)OC1(C)C(=O)C2=CN(C3CC3)C(c3ccc(OC)cc3)=CC2=C(Br)C1=O (centres undefined)	nt	nt	-15%	nt	?	-3
CC1(C)O[C@H]2[C@@H](O1)[C@@H](C(=O)Nc1ccccc1O)O[C@@H]1OC(C)(C)O[C@@H]12	2%	1µM*	44%	nt	1%	nt
CSc1nc(NCc2ccccc2)c2c3c(sc2n1)CN(C)CC3	-14%	40µM*	-2%	-9%	?	nt
CCN1C(=O)/C(=C\c2ccc(-c3cccc(C(=O)OC)c3)o2)SC1=Nc1ccc(C(=O)O)cc1	-36%	nt	nt	-11%	nt	nt
COC(=O)COc1ccc(C2C(C(=O)OC)=C(C)NC3=C2C(=O)c2ccccc23)cc1OC (centres undefined)	25µM*	13µM*	?	nt	?	nt
SMILES	BAZ2B block	G9a block	HP1b binding inh	L3MBTL1 block	JMJD2A Tudor	PI5P4K alpha inh
CC1CCCCN1C(=O)COC(=O)c1ccc2c(c1)C(=O)N(Cc1ccco1)C2=O (centres undefined)	-32%	8%[12.7 µM]	4%	-8%	-14%	2
COc1cc(CNC(=O)c2cnc(SC)nc2-c2ccccc2)cc(OC)c1OC	5%	7%[59 µM]	-10%	nt	-21%	nt
COc1ccc(N=C2O/C(=C/c3sc(=S)n(CC4CCCO4)c3O)N=C2C#N)cc1 (centres undefined)	8.9µM*	11µM*	?	-20%	?	-3
N#Cc1nc(NCC2CC2)nc(Nc2ccccc2)n1	nt	nt	nt	nt	-6%	nt
C1=C(CCNc2ncnc3c2[nH]c2ccccc23)CCCC1	?	56µM*	-17%	-14%	-34%	-14
Cc1ccc(NC(=O)c2ccc3c(c2)CCN3S(C)(=O)=O)cc1	nt	nt	nt	nt	nt	1
COC1=CC(=O)C(O)=C(CCCCCCC/C=C/CCCCCCCC2=C(O)C(=O)C=C(OC)C2=O)C1=O	nt	nt	?	nt	45µM*	-75*
NC(=S)Nc1ccc(F)c(F)c1F	-23%	-5%	60%	nt	-3%	-2
CCOC(=O)c1c(NC(=O)c2cc(-c3ccc(Br)cc3)on2)sc(C(C)=O)c1C	-28%	-36%[59 µM]	11%	nt	-17%	nt
Cc1cc(-c2nnco2)c(C)n1-c1ccc(F)cc1	-32%	-5%[59 µM]	-15%	-5%	?	nt
COc1ccc(CNC(=O)Cn2cnc3c(NCc4ccccc4)ncnc32)cc1	nt	nt	4%	3%	-22%	3
CSc1cnc2c(=O)n(C)c(=O)[nH]c2n1	7%	5%[59 µM]	20%	10%	-1%	1
CCOc1ccc(CNS(=O)(=O)c2ccc(-c3coc(C)n3)cc2)cc1OC	1%	0%[59 µM]	26%[57 µM]	nt	-6%	nt
O=C(Nc1ncccc1O)c1ccc2c(c1)OCO2	?	?	12%	-9%	18µM*	-2
O=[S+]([O-])(c1ccc2c(c1)OCCO2)N1CCN([S+](=O)([O-])c2ccc(F)cc2Br)CC1	nt	nt	nt	nt	-10%	nt
CC/C(C)=N/Nc1nc(-c2cc3cccc(OC)c3oc2=O)cs1	-2%	nt	14%	-5%	-26%	-60*
Cn1c2ccsc2c2cnn(Cc3ccccc3F)c(=O)c21	nt	nt	nt	nt	-24%	nt
Cc1noc(C)c1CSc1nnc(-c2ccccc2)n1N	-4%	3.2µM*	?	nt	?	-27
Cc1cccc(OCC(=O)Nc2cccc3cccnc23)c1C	0%	11%[59 µM]	30%	nt	1%	nt
O=C1NC(=S)NC1=Cc1ccco1	nt	nt	35µM*	nt	22µM*	-93*
O=C(COc1ccccc1/C=C\c1[nH]c(=O)[nH]c(=O)c1[N+](=O)[O-])Nc1ccccc1	-8%	?	-10%	nt	-24%	-69*
O=C(COc1ccc(OCc2ccccc2)cc1)NN=C1CCCC1	-26%	25%	-10%	0%	9%	-4
